The values below come from PubChem BioAssay.

Unmarked numbers belong to inactive results. For part of these data: Potency and affinity values are given separately. Activity calls are given as the source filed them. Unless noted, the rule behind the calls is not given here.

Broadly, the inhibition is the drop in the measured response relative to a control, in per cent.

The nature of test [1]: antimalarial activity against Dd2 strain (AID 2302;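 active = growth inhibition above 50% at the single 2 µM test dose, taken to imply half-maximal potency below 2 µM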;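 note: 0% = DMSO untreated growth and 100% = chloroquine plus artemisinin killed control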). The note with it: P. falciparum Dd2 in RBCs, LDH growth readout, 72 h; at 2 µM; hits give high values.
A short description of test [2]: human hepatoma cell viability loss – ATP luminescence, cytotoxicity control for P. falciparum antimalarial project, primary screen (AID 2303;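 active = inhibition above 50%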;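 note: 0% = DMSO wells and 100% = digitonin-killed cells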). The following applies: HepG2 viability, 24-48 h, at 10 µM, hits give high values.
The target in test [3] is L-lactate dehydrogenase (Plasmodium falciparum (isolate CDC / Honduras)) (UniProt Q27743). The test is described as follows: PfLDH activity inhibition – cell lysate, 3D7 strain, counter-screen for P. falciparum growth inhibition project (AID 2304).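 Note: 0% = vehicle and 100% = reference inhibitor.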 The following applies: P. falciparum 3D7 crude extract, LDH APAD/NBT absorbance; at 2 µM; hits give high values.
Sequence of L-lactate dehydrogenase (Plasmodium falciparum (isolate CDC / Honduras)) (Q27743 whole entry, looked up): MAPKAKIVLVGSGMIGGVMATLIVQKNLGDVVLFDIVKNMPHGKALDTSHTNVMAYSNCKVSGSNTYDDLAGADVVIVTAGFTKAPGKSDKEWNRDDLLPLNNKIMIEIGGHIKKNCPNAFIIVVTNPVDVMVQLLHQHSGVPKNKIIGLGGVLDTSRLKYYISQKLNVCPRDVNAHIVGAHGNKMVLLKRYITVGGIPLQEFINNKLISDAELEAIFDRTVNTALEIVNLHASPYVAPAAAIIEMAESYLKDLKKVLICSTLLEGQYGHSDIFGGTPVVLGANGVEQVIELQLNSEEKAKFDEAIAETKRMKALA
Test [4] can be described thus: inhibition of 3D7 malaria parasite growth – strain 3D7 (AID 2306).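 Note: 0% = DMSO wells and 100% = chloroquine plus artemisinin control wells.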 The note with it: P. falciparum 3D7 erythrocytic growth, LDH absorbance, 72 h; at 2 µM; hits give high values.
The target in test [5] is Calcium-dependent protein kinase 1 (Plasmodium falciparum (isolate 3D7)) (UniProt P62344). The test can be described thus: PfCDPK1 kinase inhibitors, biochemical, TCAMS library (AID 1159585; cut-off not given, nearly all actives have IC50 up to about 0.98 µM;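 note: inhibitors leave more ATP so luminescence rises with inhibition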). The note with it: recombinant PfCDPK1, Kinase-Glo ATP depletion luminescence. In general terms: Kinase-Glo measures the ATP left after a reaction by luminescence.
Sequence of Calcium-dependent protein kinase 1 (Plasmodium falciparum (isolate 3D7)) (P62344 whole entry, looked up): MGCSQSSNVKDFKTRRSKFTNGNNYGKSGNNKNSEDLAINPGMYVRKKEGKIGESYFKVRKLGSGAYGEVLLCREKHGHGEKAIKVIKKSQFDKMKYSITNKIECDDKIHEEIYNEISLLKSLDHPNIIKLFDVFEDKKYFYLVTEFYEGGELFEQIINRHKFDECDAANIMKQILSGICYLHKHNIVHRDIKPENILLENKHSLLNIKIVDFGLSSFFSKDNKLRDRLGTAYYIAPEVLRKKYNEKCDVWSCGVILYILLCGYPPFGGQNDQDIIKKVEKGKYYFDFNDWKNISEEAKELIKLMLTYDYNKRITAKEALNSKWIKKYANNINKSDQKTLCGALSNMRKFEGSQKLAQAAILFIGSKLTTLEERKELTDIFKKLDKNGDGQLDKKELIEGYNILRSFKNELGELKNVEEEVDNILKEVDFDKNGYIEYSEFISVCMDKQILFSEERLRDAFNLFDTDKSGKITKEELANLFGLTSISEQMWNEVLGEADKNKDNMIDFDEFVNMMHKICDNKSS
For test [6], the target named is Plasmodium falciparum protein kinase 6 (PK6, PF3D7_1337100) (UniProt Q8IDW1). The test can be described thus: PfPK6 kinase inhibitors, biochemical, TCAMS library (AID 1159586). The note with it: recombinant PfPK6, Kinase-Glo ATP depletion luminescence.
Sequence of Plasmodium falciparum protein kinase 6 (PK6, PF3D7_1337100) (Q8IDW1 1-305): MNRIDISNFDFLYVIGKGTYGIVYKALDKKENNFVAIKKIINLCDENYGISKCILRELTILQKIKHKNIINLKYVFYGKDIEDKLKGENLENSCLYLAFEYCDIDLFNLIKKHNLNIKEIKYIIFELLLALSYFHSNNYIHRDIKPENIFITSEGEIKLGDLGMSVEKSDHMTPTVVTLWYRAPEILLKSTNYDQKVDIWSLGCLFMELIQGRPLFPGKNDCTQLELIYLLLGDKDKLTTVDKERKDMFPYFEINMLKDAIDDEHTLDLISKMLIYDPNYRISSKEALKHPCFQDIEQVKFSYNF
In test [7] the target is Protein kinase 7 (PK7), Plasmodium falciparum 3D7 (PF3D7_0213400) (UniProt Q7YTF7). The test is described as follows: inhibition of Plasmodium PK7 catalytic activity – biochemical, TCAMS antimalarial set, Kinase-Glo luminescence (AID 1159587). The following applies: recombinant PfPK7, Kinase-Glo ATP depletion luminescence.
Sequence of Protein kinase 7 (PK7), Plasmodium falciparum 3D7 (PF3D7_0213400) (Q7YTF7 1-343): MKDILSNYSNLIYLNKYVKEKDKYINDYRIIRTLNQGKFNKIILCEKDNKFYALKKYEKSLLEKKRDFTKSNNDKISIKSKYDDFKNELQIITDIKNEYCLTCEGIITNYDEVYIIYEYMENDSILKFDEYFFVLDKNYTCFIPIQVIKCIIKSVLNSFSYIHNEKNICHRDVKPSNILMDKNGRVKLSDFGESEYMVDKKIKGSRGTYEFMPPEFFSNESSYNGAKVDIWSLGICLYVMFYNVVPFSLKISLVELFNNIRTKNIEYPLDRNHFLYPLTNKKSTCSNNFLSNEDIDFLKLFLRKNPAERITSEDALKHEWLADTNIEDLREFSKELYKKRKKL
Test [8] addresses Calcium-dependent protein kinase 4 (Plasmodium falciparum (isolate 3D7)) (UniProt Q8IBS5). The test is described as follows: PfCDPK4 kinase inhibitors, biochemical, TCAMS library (AID 1159588; cut-off not given, nearly all actives have IC50 up to about 0.91 µM). The note with it: recombinant PfCDPK4, Kinase-Glo ATP depletion luminescence.

Sequence of Calcium-dependent protein kinase 4 (Plasmodium falciparum (isolate 3D7)) (Q8IBS5 whole entry, looked up): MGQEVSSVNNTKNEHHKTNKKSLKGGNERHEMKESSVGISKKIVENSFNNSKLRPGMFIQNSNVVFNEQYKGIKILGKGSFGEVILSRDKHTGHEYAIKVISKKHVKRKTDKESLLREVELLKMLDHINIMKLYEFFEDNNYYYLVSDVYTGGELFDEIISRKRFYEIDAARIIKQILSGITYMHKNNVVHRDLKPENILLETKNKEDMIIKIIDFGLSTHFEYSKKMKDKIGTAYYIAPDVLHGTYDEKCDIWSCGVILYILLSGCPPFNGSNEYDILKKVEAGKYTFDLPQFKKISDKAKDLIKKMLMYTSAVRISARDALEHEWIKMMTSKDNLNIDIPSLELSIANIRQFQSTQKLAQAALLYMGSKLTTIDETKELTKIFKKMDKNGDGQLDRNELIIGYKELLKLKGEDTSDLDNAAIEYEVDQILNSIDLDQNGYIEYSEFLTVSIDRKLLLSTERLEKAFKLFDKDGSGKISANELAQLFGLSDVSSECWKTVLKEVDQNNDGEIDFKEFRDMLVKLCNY

As to `O=C(Nc1ccnc2ccccc12)NC1CCN(Cc2ccccc2)CC1`, the growth inhibition is 43% in test [1] and 96% (active) in test [4]. Further, the inhibition was 18% in test [2] and 5% in test [3]. Besides, the result in test [5], in test [6], in test [7] and in test [8] was inactive.

For the compound `O=C(Nc1ccccc1F)NC1CCN(c2ccnc(Nc3ccc(F)cc3)n2)CC1`, the growth inhibition was 63% (active) in test [1] and 99% (active) in test [4]. Further, the inhibition is 13% in test [2] and -4% in test [3]. Moreover, the outcome in test [5], in test [6], in test [7] and in test [8] was inactive.

Turning to `CC(C)(C)Oc1ccc(CC2NC3(C(=O)N(Cc4ccc(C(C)(C)C)cc4)c4ccccc43)C3C(=O)N(c4ccc(Br)cc4)C(=O)C23)cc1` (centres undefined), the growth inhibition in test [1] and in test [4] was 94% (active) each time. Besides, the inhibition in test [2] is 24%; in test [3] it was 0%. Further, the outcome in test [5], in test [6], in test [7] and in test [8] was inactive.

Take `O=C(NC1CC1)c1cnc(N2CCN(Cc3ccc(Cl)cc3)CC2)c(Cl)c1`: the growth inhibition in test [1] is 91% (active); in test [4] it was 93% (active). Besides, the inhibition in test [2] was 39%; in test [3] it was 0%. Further, the result in test [5], in test [6], in test [7] and in test [8] was inactive.

On to `O=C(N[C@@H]1C[C@H]1c1ccccc1)N(CCCn1ccnc1)Cc1csc(-c2ccc(CNCc3ccccc3)cc2)n1`, for which the growth inhibition is 20% in test [1] and 96% (active) in test [4]. In addition, the inhibition in test [2] is 6%; in test [3], 2%. Further, the outcome in test [5], in test [6], in test [7] and in test [8] was inactive.

With `O=C(CCN1CCCCC1)Nc1ccc(Nc2nccc(NCC(O)c3ccccc3)n2)cc1` (centres undefined), the growth inhibition was 60% (active) in test [1] and 102% (active) in test [4]. Also, the inhibition in test [2] was 18%; in test [3], -1%. Further, the result in test [5], in test [6], in test [7] and in test [8] was inactive.

Regarding `Cc1cc(O)c(CNC2CCCCC2)cc1C`, the growth inhibition in test [1] and in test [4] was 95% (active) each time. The inhibition in test [2] was 6%; in test [3], -2%. For the same compound, the result in test [5], in test [6], in test [7] and in test [8] was inactive.

`O=C(CCc1cccnc1)Nc1cccc(-c2ccc(-c3nc4ccc(C(F)(F)F)cc4[nH]3)cc2)c1`: the values for the growth inhibition in test [1] and in test [4] were -5% and 93% (active), respectively. Moreover, the inhibition in test [2] was 38%; in test [3], 3%. The outcome in test [5], in test [6], in test [7] and in test [8] was inactive.

As for `CC(C)(C)OC(=O)NCc1ccc(Nc2nnc(-c3cccc(OCC(=O)NCc4cc(C(F)(F)F)cc(C(F)(F)F)c4)c3)o2)cc1`, the growth inhibition in test [1] is 19%; in test [4] it was 90% (active). Also, the values for the inhibition in test [2] and in test [3] were 32% and 1%, respectively. In addition, the result in test [5], in test [6], in test [7] and in test [8] was inactive.

Take `COc1ccc2c(OC)ccc(CNCCCCCCNCc3ccc(OC)c4ccc(OC)cc34)c2c1`: the growth inhibition in test [1] is 98% (active); in test [4], 102% (active). The inhibition was 100% (active) in test [2] and -3% in test [3]. In addition, the result in test [5], in test [6], in test [7] and in test [8] was inactive.

In the case of `O=C1CCCN1CCCNCc1ccc(-c2ccc(-c3nc4ccc(C(F)(F)F)cc4[nH]3)s2)cc1`, the growth inhibition in test [1] is 96% (active); in test [4], 100% (active). Further, the inhibition in test [2] was 9%; in test [3], -4%. The result in test [5], in test [6], in test [7] and in test [8] was inactive.

Consider `CCN(CC)CCCC(C)Nc1c(-c2ccc(OC)cc2)cnc2ccccc12` (centres undefined), for which the growth inhibition in test [1] was 38%; in test [4], 93% (active). In addition, the results for the inhibition in test [2] and in test [3] were 3% and -6%, respectively. The outcome in test [5], in test [6], in test [7] and in test [8] was inactive.

As to `COc1ccc(C(=O)N2CCC(C(=O)NC(C)c3ccc(-n4ccnc4)cc3)CC2)c2ccccc12` (centres undefined), the figures for the growth inhibition in test [1] and in test [4] were 79% (active) and 83% (active), respectively. The inhibition in test [2] was 12%; in test [3], -4%. In addition, the outcome in test [5], in test [6], in test [7] and in test [8] was inactive.

Take `Cc1cc(N2CCCC2)nc(Nc2ccc(NC(=O)CC(C)C)cc2)n1`: the growth inhibition in test [1] was 53% (active); in test [4], 95% (active). Also, the inhibition in test [2] is 37%; in test [3], -1%. Besides, the result in test [5], in test [6], in test [7] and in test [8] was inactive.

Take `CN(C)c1ccc(-c2csc(C(=O)NCC3CCN(CCC(C)(C)C)C3)c2)cc1` (centres undefined): the growth inhibition in test [1] is 16%; in test [4] it was 87% (active). In addition, the figures for the inhibition in test [2] and in test [3] were 29% and 4%, respectively. Moreover, the outcome in test [5], in test [6], in test [7] and in test [8] was inactive.

As to `Cc1cccc2[nH]c(-c3ccc(-c4cccc(CN5CCC(N)C5)c4)s3)nc12` (centres undefined), the figures for the growth inhibition in test [1] and in test [4] were 78% (active) and 95% (active), respectively. Also, the inhibition in test [2] is 16%; in test [3] it was 1%. For the same compound, the outcome in test [5], in test [6], in test [7] and in test [8] was inactive.

Consider `CCCN(Cc1nnc(-c2cccs2)o1)C(=O)C1COc2ccccc2O1` (centres undefined), for which the values for the growth inhibition in test [1] and in test [4] were 49% and 87% (active), respectively. For the same compound, the inhibition was 1% in test [2] and 0% in test [3]. Also, the result in test [5], in test [6], in test [7] and in test [8] was inactive.

Regarding `CC(C)[C@H](NC(=O)c1ccc(O)c(-c2ccc(Cl)c(Cl)c2)c1)C(=O)NCCN1CCOCC1`, the growth inhibition in test [1] was 44%; in test [4], 95% (active). The inhibition was -4% in test [2] and -1% in test [3]. For the same compound, the result in test [5], in test [6], in test [7] and in test [8] was inactive.
